# High-throughput results as filed in PubChem.
# Sfp inh: qHTS Assay for Inhibitors of Bacillus subtilis Sfp phosphopantetheinyl transferase (PPTase) | 310,000 compounds, 3.5% hits | Biochemical Sfp PPTase activity, qHTS | Potency, µM, inactives show largest response in the series, negative = inhibition, hits mostly inhibitors;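 note: the enzyme is Sfp with the accession as filed and its product quenches rhodamine fluorescence; 0% = enzyme reaction without inhibitor and -100% = no enzyme wells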
#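 After 15 min at room temperature with compound, 15 nM Sfp received 5 uM rhodamine-CoA plus 12.5 uM BHQ-2-ybbR (50 mM Hepes pH 7.6, 10 mM MgCl2). Rate came from the fluorescence difference over 30 min, ex 525/em 598 nm.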
# BAZ2B inh: qHTS Assay for Inhibitors of BAZ2B | AlphaScreen BAZ2B-H3K14Ac peptide displacement | Potency, µM (titrated, usually from 114 µM), inactives show top-dose activity change, negative = inhibition, usual class: inhibitors | 360,000 compounds, 4.4% hits | AID 504333, 2011; note: % is set by controls: 0 for no effect and ±100 for the full control effect; nearly all actives have a fitted effect of over 60% in size
# Target sequence (Q9UIF8 whole entry, looked up): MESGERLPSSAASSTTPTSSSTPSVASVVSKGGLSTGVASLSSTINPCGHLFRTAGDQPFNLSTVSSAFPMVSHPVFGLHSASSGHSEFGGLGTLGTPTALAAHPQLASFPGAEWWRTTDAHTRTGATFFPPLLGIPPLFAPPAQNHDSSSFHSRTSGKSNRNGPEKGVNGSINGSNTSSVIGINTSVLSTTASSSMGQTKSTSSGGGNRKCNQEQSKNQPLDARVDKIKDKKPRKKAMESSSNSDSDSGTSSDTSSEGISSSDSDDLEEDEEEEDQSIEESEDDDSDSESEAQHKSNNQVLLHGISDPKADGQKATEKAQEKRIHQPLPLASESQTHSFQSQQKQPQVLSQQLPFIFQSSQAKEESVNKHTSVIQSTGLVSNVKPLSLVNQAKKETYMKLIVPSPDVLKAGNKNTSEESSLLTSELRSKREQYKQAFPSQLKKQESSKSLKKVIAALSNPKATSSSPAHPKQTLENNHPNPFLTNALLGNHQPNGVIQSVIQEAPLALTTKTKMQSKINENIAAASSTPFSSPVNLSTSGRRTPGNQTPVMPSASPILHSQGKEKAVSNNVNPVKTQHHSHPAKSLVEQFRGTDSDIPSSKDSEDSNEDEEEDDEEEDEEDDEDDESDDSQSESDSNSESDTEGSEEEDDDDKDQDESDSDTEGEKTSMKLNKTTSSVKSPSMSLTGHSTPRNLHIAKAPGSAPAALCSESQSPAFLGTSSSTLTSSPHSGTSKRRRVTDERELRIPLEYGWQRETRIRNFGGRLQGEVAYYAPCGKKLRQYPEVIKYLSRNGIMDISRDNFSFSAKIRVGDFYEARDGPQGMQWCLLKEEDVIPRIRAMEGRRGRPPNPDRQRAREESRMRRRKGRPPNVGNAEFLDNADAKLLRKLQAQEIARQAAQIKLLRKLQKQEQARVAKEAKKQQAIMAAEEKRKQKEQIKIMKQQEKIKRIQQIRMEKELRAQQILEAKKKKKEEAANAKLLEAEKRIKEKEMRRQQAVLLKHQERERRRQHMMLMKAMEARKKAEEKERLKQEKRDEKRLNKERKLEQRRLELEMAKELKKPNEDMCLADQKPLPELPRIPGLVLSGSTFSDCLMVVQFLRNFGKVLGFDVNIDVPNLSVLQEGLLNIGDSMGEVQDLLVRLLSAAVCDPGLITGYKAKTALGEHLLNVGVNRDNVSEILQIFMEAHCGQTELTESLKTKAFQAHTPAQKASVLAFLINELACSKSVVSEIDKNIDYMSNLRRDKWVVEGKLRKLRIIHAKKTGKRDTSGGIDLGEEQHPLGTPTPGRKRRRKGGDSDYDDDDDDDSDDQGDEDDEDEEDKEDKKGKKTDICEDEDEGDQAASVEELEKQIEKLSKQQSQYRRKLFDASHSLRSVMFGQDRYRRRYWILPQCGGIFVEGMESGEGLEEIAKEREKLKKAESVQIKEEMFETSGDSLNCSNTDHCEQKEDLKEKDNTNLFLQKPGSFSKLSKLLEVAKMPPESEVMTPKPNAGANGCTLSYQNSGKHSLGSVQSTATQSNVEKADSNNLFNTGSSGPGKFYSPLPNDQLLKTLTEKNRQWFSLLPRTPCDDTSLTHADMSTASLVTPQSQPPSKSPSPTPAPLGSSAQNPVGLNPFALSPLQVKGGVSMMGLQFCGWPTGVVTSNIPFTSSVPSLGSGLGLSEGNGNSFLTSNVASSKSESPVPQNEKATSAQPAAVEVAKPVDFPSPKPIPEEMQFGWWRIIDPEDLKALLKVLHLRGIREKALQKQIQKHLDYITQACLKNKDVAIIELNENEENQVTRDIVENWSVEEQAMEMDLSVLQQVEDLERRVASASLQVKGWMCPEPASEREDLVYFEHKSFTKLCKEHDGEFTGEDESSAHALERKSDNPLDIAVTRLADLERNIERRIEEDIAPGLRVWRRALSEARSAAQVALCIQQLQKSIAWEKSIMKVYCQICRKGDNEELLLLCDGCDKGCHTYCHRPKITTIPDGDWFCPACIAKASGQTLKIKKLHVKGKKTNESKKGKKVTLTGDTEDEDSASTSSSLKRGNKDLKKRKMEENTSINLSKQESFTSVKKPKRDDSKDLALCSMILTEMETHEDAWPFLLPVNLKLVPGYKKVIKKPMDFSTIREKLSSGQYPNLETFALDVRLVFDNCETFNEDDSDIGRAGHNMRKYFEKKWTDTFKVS
#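 Inhibition is scored as reduced AlphaScreen emission. The BAZ2B/b-H3(5-23)K14Ac complex (50 nM each) in PBS pH 7.4, 0.01% Tween-20 meets compound (up to 110 uM) for 30 min at RT before bead addition.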
# G9a inh: qHTS Assay for Inhibitors of Histone Lysine Methyltransferase G9a; Histone-lysine N-methyltransferase EHMT2 (Homo sapiens), Q96KQ7; G9a H3K9 monomethylation, AlphaScreen, 2 h; Potency, µM (highest dose often 102 µM), for inactives: at the highest dose activity, negative = inhibition, most hits filed as inhibitors; 350,000 compounds, 8.8% hits; AID 504332, 2011; note: % is set by controls: 0 for no effect and ±100 for the full control effect; nearly all actives have a fitted effect of over 75% in size
#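 Readings reflect AlphaScreen signal from monomethyl-H3K9 antibody detection. HMT at 20 nM; substrate b-H3K9 500 nM; cofactor SAM 20 uM; 2 h RT reaction; compounds tested as titrations in qHTS with 15 min preincubation.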
# JMJD2A Tudor: qHTS Assay for Inhibitors of JMJD2A-Tudor Domain; Lysine-specific demethylase 4A (Homo sapiens), O75164; AlphaScreen JMJD2A-Tudor / H3K4me3 peptide binding; Potency, µM (titrated, usually from 114 µM), inactives show at the top dose activity change, negative = inhibition, hits mostly inhibitors; 390,000 compounds, 4.4% hits; note: % is set by controls: 0 for no effect and ±100 for the full control effect; nearly all actives have a fitted effect of over 50% in size
# HP1b chromo inh: HTS for Inhibitors of HP1-beta Chromodomain Interactions with Methylated Histone Tails; Chromobox protein homolog 1 (Homo sapiens), P83916; AlphaScreen HP1-beta / biotin-H3K9me3 peptide binding; Potency, µM (series often up to 114 µM), for inactives: at the highest dose activity change, negative = inhibition, actives largely listed as inhibitors; 390,000 compounds, 0.56% hits; AID 540317, 2011; note: nearly all actives have a fitted effect of over 70% in size
#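 AlphaScreen: HP1-beta (50 nM) preformed 30 min with biotin-H3(1-18)K9me3 peptide (50 nM) in PBS pH 7.4, 0.01% Tween-20. Compound added for 30 min at RT, then streptavidin donor/nickel chelate acceptor beads (10 ug/mL) for 30 min.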
# TDP1 inh: qHTS Assay for Inhibitors of Tyrosyl-DNA Phosphodiesterase (TDP1) | 350,000 compounds, 0.28% hits | recombinant TDP1, AlphaScreen DNA substrate cleavage | Potency, µM (doses to about 130 µM), for inactives: at the top dose activity change, negative = inhibition, most hits filed as inhibitors | Tyrosyl-DNA phosphodiesterase 1 (Homo sapiens), Q9NUW8; note: % is set by controls: 0 for no effect and ±100 for the full control effect; nearly all actives have a fitted effect of over 40% in size
#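 Signal: AlphaScreen proximity between streptavidin donor and anti-FITC acceptor beads on intact substrate. Reaction: Tdp1 1 nM, substrate 15 nM final, 5 min RT after 15 min compound preincubation.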
# An asterisk follows results filed as active; ? = inconclusive; . = not tested or not shown; [ ] = remark or other dose. In the library only some 12% were active in any assay of this set; here they are far more common. Calls come from the whole dose curve; as a rule, active = well fitted curve in the direction sought with a large enough effect; inconclusive = small, poorly fitted or top-dose-only effect, or another doubt; inactive = no such curve, though single readings can be large; an effect the other way counts as inactive or inconclusive. Potency is the fitted concentration of half-maximal effect.
SMILES,Sfp inh,BAZ2B inh,G9a inh,JMJD2A Tudor,HP1b chromo inh,TDP1 inh
COc1cc(OC)c(OC)cc1CN1CCN(Cc2cccc(F)c2)CC1,9.9%,-31.1%,?,56.2µM*,-14.9%,.
O=[N+]([O-])c1ccc(S(=O)(=O)Nc2nc3ccccc3nc2Nc2ccccc2)cc1,9.7%,?,?,-15.0%[11.4 µM],-19.2%,1.6%
COc1cccc(NC(=O)C(=O)N/N=C(\C)CC(=O)Nc2ccc(NC(C)=O)cc2)c1,10.4%,-15.5%,70.8µM*,-6.2%,37.5%,4.6%
CCOc1ccc(NS(=O)(=O)c2ccc3[nH]cc(C(=O)N(C)C4CCCCC4)c(=O)c3c2)cc1,.,-16.1%,?,-11.2%,14.2%,-3.8%
CCOC(=O)c1c(N)n(-c2cccc(OC)c2)c2nc3ccccc3nc12,.,-2.7%,-8.1%[59 µM],-2.9%,32.6%,-8.5%
CC(C)(C)OC(=O)N1CCN(C(=O)c2[nH]cnc2C(=O)NCc2ccccc2)CC1,.,3.9%,12.0%[0.501 µM],-11.2%,22.5%,1.5%
COc1ccc(NC(=O)c2cc(C3CC3)on2)c(OC)c1,-4.3%,6.7%,44.7µM*,0.7%,60.1%,-2.1%
CC(C)C1Oc2ccccc2N(CC(=O)N(Cc2ccncc2)Cc2ccco2)C1=O (configuration not stated),44.7µM*,-24.8%,?,-28.5%,3.6%,-1.0%[56.1 µM]
N[C@@H](Cc1ccccc1)C(=O)O,24.5%,.,-33.5%[12.7 µM],.,.,-3.4%[56.1 µM]
COc1ccc(-c2nc(CCl)cs2)cc1,5.5%,5.7%,25.1µM*,27.1%,89.7%,7.1%
COc1cccc(-c2nc(NC3CC3)c3ccccc3n2)c1,-15.5%,.,-0.8%[0.501 µM],.,.,.
COC(=O)C1=C(C(=O)OC)SC2(S1)C(C(=O)OC)=C(C(=O)OC)SC1=C2c2cccc(C)c2NC1(C)C,2.8%,?,31.6µM*,?,-21.7%,7.0%
COc1ccc(CNC(=O)c2sc(=S)n(-c3ccc(OC)cc3)c2N)cc1,20µM*,?,?,?,?,9.1%
CCN(CC)S(=O)(=O)c1ccc(=O)n(CC(=O)N2Cc3ccccc3CC2C(N)=O)c1 (configuration not stated),.,8.2%,-5.5%,-5.5%,18.2%,-5.1%
Cc1cc(C)c2nc(N3C(=O)C(O)=C(C(=O)c4ccco4)C3c3ccco3)sc2c1 (configuration not stated),-10.9%,44.7µM*,?,50.1µM*,-21.2%,-10.9%
CCCN(CCC)C1=N/C(=C\c2ccco2)C(=O)N1c1ccccc1,35.5µM*,50.1µM*,?,-22.9%,0.9%,4.7%
CCCOc1ccc(C2C(C(=O)c3ccc(C)o3)=C(O)C(=O)N2Cc2ccco2)cc1 (configuration not stated),?,?,50.1µM*,-29.1%,6.8%,10.1%
N#C/C(=C\c1ccc(-c2ccccc2C(=O)O)o1)c1nc2ccccc2[nH]1,0.2%,79.4µM*,39.8µM*,20µM*,5.0%,-1.3%[12.3 µM]
O=C(COc1ccccc1/C=C1\SC(=O)NC1=O)Nc1ccccc1,3.1%,.,-49.3%,-23.4%,1.8%,2.3%
CSc1nc(NCc2ccco2)c2sc3nc(C(C)C)c4c(c3c2n1)CC(C)(C)OC4,?,-2.8%,?,-19.8%,7.7%,3.9%
Cc1cccc(NC(=S)Nc2ccc(N3CCOCC3)cc2)c1C,-18.8%,-30.3%,39.8µM*,4.3%[57.1 µM],3.3%,-3.2%
COc1cc(NCC(=O)Nc2cccc(S(=O)(=O)N3CCCCC3)c2)cc(OC)c1OC,.,-12.4%,?,?,10.0%,6.9%
O=C(c1cc2ccc3cccnc3c2[nH]1)N1CCCCC1,.,0.3%[57.1 µM],-18.9%[59 µM],-26.5%,-13.0%,8.5%
CCCCN1CCc2[nH]c(=S)[nH]c(=O)c2C1,?,16.3%,35.5µM*,25.1µM*,-12.0%,4.6%
CN1CCN(CC(=O)n2c3c(c4ccccc42)CCCC3)CC1,-1.4%,?,39.8µM*,56.2µM*,-9.4%,9.6%
SMILES,Sfp inh,BAZ2B inh,G9a inh,JMJD2A Tudor,HP1b chromo inh,TDP1 inh
COCCSc1ccccc1C(=O)Nc1cc([N+](=O)[O-])ccc1OC,17.2%,-16.8%,39.8µM*,-14.5%,18.0%,2.4%
N#Cc1ccc[n+](CC(=O)c2ccc(Cl)cc2)c1,10.6%,-31.5%,79.4µM*,-17.0%,36.1%,3.5%
COc1ccc(N2CCN(C(=O)Cn3cnc4sc(C)c(S(=O)(=O)N5CCC(C)CC5)c4c3=O)CC2)cc1,.,-37.0%,?,?,2.8%,2.9%
OC1CN=C2CCCc3c2n(c2ccc(Cl)cc32)C1 (configuration not stated),-9.5%,-37.2%,?,-31.1%,24.3%,4.7%
OC(C#CCN1CCCC1)(c1ccccc1)c1ccccc1,7.4%,-3.9%,-10.5%[12.7 µM],-13.9%,7.8%,1.0%
CCCCCn1c(=O)c2ccccc2n2c(=S)[nH]nc12,56.2µM*,-33.2%,1.41µM*,6.31µM*,0.2%,.
CC1(C)CC(=O)C(C(c2ccncc2)C2C(=O)CC(C)(C)CC2=O)C(=O)C1,4.1%,-31.3%,50.1µM*,-7.5%,82.0%,-1.1%
CCCC(=O)Nc1nc(-c2ccccc2)c(CC)s1,8.1%,?,-3.3%,3.0%[11.4 µM],18.2%,2.7%
O=C(O)c1ccc(NC(CSCc2ccccc2F)C(=O)O)c([N+](=O)[O-])c1 (configuration not stated),-3.2%,-13.6%,?,31.6µM*,1.1%,2.6%
CCOC(=O)Cc1csc(NC(=O)c2cc(OC)cc(OC)c2)n1,3.3%,7.8%,16.4%[59 µM],79.4µM*,25.0%,7.3%
O=C(Nc1cc(C(F)(F)F)ccc1Cl)c1cnn(-c2ccccc2)c1-n1cccc1,.,5.4%,-2.4%[59 µM],13.4%,47.0%,0.0%
Cc1cccc(S(=O)(=O)c2cn(C)c3cc(N4CCN(c5ccc(F)cc5)CC4)c(F)cc3c2=O)c1,.,-3.8%,2.3%[59 µM],-16.8%,28.9%,-5.0%
Cc1ccc(NNC(=O)c2ccno2)cc1Cl,1.0%,-30.6%,8.91µM*,-22.3%,28.0%,0.0%
c1ccc(-c2nn3c(Cn4nnc5ccccc54)nnc3s2)nc1,15.8µM*,-31.2%,?,?,-28.4%,-6.6%
COc1ccc(C(=O)NC2CCN(S(=O)(=O)c3ccccc3F)CC2)cc1,14.3%,-5.2%,7.8%,-12.6%,17.0%,.
CCc1ccc(/C=C/C(=O)C2C(=O)c3ccccc3C2=O)cc1,79.4µM*,-3.8%,?,-21.4%,22.1%,7.8%
COc1cccc(Nc2nc(-c3sc(C)nc3C)cs2)c1,-28.9%,?,.,?,-11.2%,10.8%
CCN(CC)CCNC(=O)CSc1nc2nc(C)c(Cc3ccccc3)c(C)n2n1,.,0.0%,-0.9%[59 µM],-2.4%,31.5%,2.9%
O=C1N(c2ccccc2)C(c2ccccc2)C12CCCCC2 (configuration not stated),.,.,.,30.1%,88.0%,.
O=Cc1c[nH]c2cccc(OCc3ccccc3)c12,.,9.9%,6.3%[0.501 µM],-17.2%,-5.5%,-0.1%
